Experimental data: PubChem BioAssay (EPA / NIEHS)
“And” between values parts separate entries of the source, which are not always exact repeats. Identical values can stand only once. Inconclusive results are not listed. Some structures have more than one record in an assay (separate samples or runs), and their calls can disagree. The source made the active and inactive calls. The calls were made as follows: active = hit-call score of the fitted dose curve at least 0.9, where 1 is the maximum; inconclusive = response in the unintended direction; inactive = score below 0.9.

System: not listed separately
Assay: TOX21_p53_BLA_p5_viability: Viability Assessment in the Tox21 HCT-116 p53 Agonism Beta-lactamase Assay, Phase 5 (AID 2283600)
In short: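 Counter-readout for cytotoxicity: ATP-dependent luminescence from CellTiter-Glo, read in the beta-lactamase wells after 30 min at RT, following a 16 h compound exposure at 37C.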

**Q.** For `O=[N+]([O-])c1ccc(CCl)cc1`, which outcome is on record?
**A.** inactive

**Q.** With `C(COCC1CO1)OCC1CO1` (stereo unspecified) as the molecule, how does the outcome read?
**A.** inactive

**Q.** Which outcome does the source give for `COC1=CC(=O)O[C@@H](/C=C/c2ccccc2)C1` here?
**A.** inactive

**Q.** Which outcome does the source give for `CCSCc1ccccc1OC(=O)NC` here?
**A.** inactive

**Q.** With `CNN` as the molecule, how does the outcome read?
**A.** inactive

**Q.** With `CN1[C@@H]2CC[C@H]1CC(OC(=O)c1cc(Cl)cc(Cl)c1)C2` (stereo partly specified) as the molecule, how does the outcome read?
**A.** inactive

**Q.** For `C[N+](C)(C)CCOC(=O)C(O)(c1ccccc1)c1ccccc1`, which outcome is on record?
**A.** inactive

**Q.** For `Clc1ccc(C(Cl)(Cl)Cl)cc1Cl`, which outcome is on record?
**A.** inactive

**Q.** Which outcome does the source give for `Cc1nc(N)nc(N)n1` here?
**A.** inactive

**Q.** For `CC(Cc1ccccc1)NC=O` (stereo unspecified), which outcome is on record?
**A.** inactive

**Q.** Which outcome does the source give for `N#CC(Cl)Cl` here?
**A.** inactive

**Q.** Which outcome does the source give for `Cc1cnc[nH]1` here?
**A.** inactive

**Q.** With `CCCN(CCCl)c1c([N+](=O)[O-])cc(C(F)(F)F)cc1[N+](=O)[O-]` as the molecule, how does the outcome read?
**A.** inactive

**Q.** With `CC(N)=S` as the molecule, how does the outcome read?
**A.** inactive

**Q.** For `CN1CCc2cc(Cl)c(O)cc2[C@H]2c3ccccc3CC[C@@H]21`, which outcome is on record?
**A.** inactive

**Q.** With `C#CC(C)(O)CC` (stereo unspecified) as the molecule, how does the outcome read?
**A.** inactive

**Q.** For `C=C(C#N)CCC#N`, which outcome is on record?
**A.** inactive

**Q.** With `COC(=O)C(Cl)C(=O)OC` as the molecule, how does the outcome read?
**A.** inactive

**Q.** Which outcome does the source give for `C[C@@H]([C@H](O)c1ccccc1)N(C)C` here?
**A.** inactive

**Q.** With `Cc1cc(Cl)ccc1N=CN(C)C` as the molecule, how does the outcome read?
**A.** inactive

**Q.** For `C[N+]1(C)[C@@H]2CC[C@H]1CC(OC(=O)c1c[nH]c3ccccc13)C2` (stereo partly specified), which outcome is on record?
**A.** inactive

**Q.** Which outcome does the source give for `C[C@]1(O)CC[C@H]2[C@@H]3CCC4=CC(=O)CC[C@]4(C)[C@@]3(F)[C@@H](O)C[C@@]21C` here?
**A.** inactive

**Q.** With `O=C(C[C@@H]1NCCC[C@H]1O)Cn1cnc2cc(Br)c(Cl)cc2c1=O` as the molecule, how does the outcome read?
**A.** inactive

**Q.** With `Cc1ccc(-c2nc3ccc(C)cn3c2CC(=O)N(C)C)cc1` as the molecule, how does the outcome read?
**A.** inactive

**Q.** For `Clc1cc(Cl)c(-c2cc(Cl)c(Cl)cc2Cl)cc1Cl`, which outcome is on record?
**A.** inactive

**Q.** Which outcome does the source give for `Cn1cc[n+](C)c1` (tested in a mixture with another compound) here?
**A.** inactive

**Q.** With `CCCCc1ccc(C(=O)O)nc1` as the molecule, how does the outcome read?
**A.** inactive

**Q.** Which outcome does the source give for `[Cl][Sn]([Cl])([Cl])[Cl]` here?
**A.** inactive

**Q.** With `CN1C(=O)CN=C(c2ccccc2)c2cc([N+](=O)[O-])ccc21` as the molecule, how does the outcome read?
**A.** inactive

Molecular target: Cellular tumor antigen p53 (Homo sapiens) (UniProt P04637)
Assay: TOX21_p53_BLA_p4_ratio: Tox21 HCT-116 p53 Agonism Beta-lactamase Assay, Ratio, Phase 4 (AID 2283601)
In short: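 HCT116 cells carrying an inducible beta-lactamase reporter were plated at 4000 cells/well, rested 5 h, then exposed to compounds in DMSO (217-fold dilution) for 16 h at 37C. CCF4-AM substrate was loaded 2 h at room temperature; 460/530 nm emission ratio scored gain-of-signal versus DMSO.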

Cellular tumor antigen p53 (Homo sapiens), sequence (P04637 whole entry, looked up): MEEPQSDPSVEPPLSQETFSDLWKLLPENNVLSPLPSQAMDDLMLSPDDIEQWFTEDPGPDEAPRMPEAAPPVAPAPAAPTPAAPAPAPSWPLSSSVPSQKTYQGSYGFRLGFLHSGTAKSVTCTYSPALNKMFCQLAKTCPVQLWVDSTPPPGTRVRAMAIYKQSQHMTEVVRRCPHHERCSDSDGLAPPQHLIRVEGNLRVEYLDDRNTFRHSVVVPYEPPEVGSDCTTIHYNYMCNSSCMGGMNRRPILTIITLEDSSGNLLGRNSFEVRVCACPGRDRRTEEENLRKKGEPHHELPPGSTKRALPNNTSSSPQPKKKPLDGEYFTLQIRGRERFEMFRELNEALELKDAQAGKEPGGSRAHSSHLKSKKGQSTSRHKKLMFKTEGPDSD

**Q.** With `O=[N+]([O-])c1ccc(CCl)cc1` as the molecule, how does the outcome read?
**A.** inactive

**Q.** For `C(COCC1CO1)OCC1CO1` (stereo unspecified), which outcome is on record?
**A.** inactive

**Q.** With `COC1=CC(=O)O[C@@H](/C=C/c2ccccc2)C1` as the molecule, how does the outcome read?
**A.** inactive

**Q.** Which outcome does the source give for `CCSCc1ccccc1OC(=O)NC` here?
**A.** inactive

**Q.** Which outcome does the source give for `Cc1ncc2n1-c1ccc(Cl)cc1C(c1ccccc1F)=NC2` here?
**A.** inactive

**Q.** For `CN1[C@@H]2CC[C@H]1CC(OC(=O)c1cc(Cl)cc(Cl)c1)C2` (stereo partly specified), which outcome is on record?
**A.** inactive

**Q.** With `C[N+](C)(C)CCOC(=O)C(O)(c1ccccc1)c1ccccc1` as the molecule, how does the outcome read?
**A.** inactive

**Q.** With `Clc1ccc(C(Cl)(Cl)Cl)cc1Cl` as the molecule, how does the outcome read?
**A.** inactive

**Q.** For `Cc1nc(N)nc(N)n1`, which outcome is on record?
**A.** inactive

**Q.** For `N#CC(Cl)Cl`, which outcome is on record?
**A.** inactive

**Q.** With `Cc1ccc2c(c1)[C@]13CCCC[C@@H]1[C@H](C2)N(C)CC3` as the molecule, how does the outcome read?
**A.** inactive

**Q.** Which outcome does the source give for `O=C(O)C(Cl)(Cl)Br` here?
**A.** inactive

**Q.** For `CCCCCCCCCCCCCCCCn1cc[n+](C)c1`, which AC50 is on record?
**A.** 71.6 µM (active) and 77.7 µM (active) and 60.1 µM (active)

**Q.** What about the outcome of the same molecule?
**A.** inactive

**Q.** For `CC(N)=S`, which outcome is on record?
**A.** inactive

**Q.** Which outcome does the source give for `C#CC(C)(O)CC` (stereo unspecified) here?
**A.** inactive

**Q.** Which outcome does the source give for `C=C(C#N)CCC#N` here?
**A.** inactive

**Q.** With `Cc1ccc2c(c1)C1CN(C)CCC1N2` (stereo unspecified) as the molecule, how does the outcome read?
**A.** inactive

**Q.** With `COC(=O)C(Cl)C(=O)OC` as the molecule, how does the outcome read?
**A.** inactive

**Q.** For `C[C@@H]([C@H](O)c1ccccc1)N(C)C`, which outcome is on record?
**A.** inactive

**Q.** Which outcome does the source give for `Cc1cc(Cl)ccc1N=CN(C)C` here?
**A.** inactive

**Q.** Which outcome does the source give for `C[N+]1(C)[C@@H]2CC[C@H]1CC(OC(=O)c1c[nH]c3ccccc13)C2` (stereo partly specified) here?
**A.** inactive

**Q.** With `C[C@]1(O)CC[C@H]2[C@@H]3CCC4=CC(=O)CC[C@]4(C)[C@@]3(F)[C@@H](O)C[C@@]21C` as the molecule, how does the outcome read?
**A.** inactive

**Q.** Which outcome does the source give for `O=C(C[C@@H]1NCCC[C@H]1O)Cn1cnc2cc(Br)c(Cl)cc2c1=O` here?
**A.** inactive

**Q.** For `Cc1ccc(-c2nc3ccc(C)cn3c2CC(=O)N(C)C)cc1`, which outcome is on record?
**A.** inactive

**Q.** Which outcome does the source give for `Clc1cc(Cl)c(-c2cc(Cl)c(Cl)cc2Cl)cc1Cl` here?
**A.** inactive

**Q.** Which outcome does the source give for `[Cl][Sn]([Cl])([Cl])[Cl]` here?
**A.** inactive
